High-throughput results as filed in PubChem.
C8 TRAIL sens = viability loss with TRAIL in NB7+C8 cells, primary screen, TRAIL sensitizer project, cell-based, ATPlite luminescence; inhibition (viability loss, TRAIL sensitization), % at 10 µM; 1% of 360,000 active;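 active = compounds causing at least 50% loss of cell viability in the single-dose screen, relative to plate controls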
SENP8 block-1 = human SENP8 protease inhibitors, primary screen, biochemical, fluorescence, Nedd8 protein substrate, uHTS; recombinant SENP8; inhibition, % at 20 µM; 0.64% of 360,000 active; in the data active = inhibition mostly above about 40%, no sharp cut-off; inactive = mostly below about 27%
Target sequence (Q96LD8 whole entry, looked up): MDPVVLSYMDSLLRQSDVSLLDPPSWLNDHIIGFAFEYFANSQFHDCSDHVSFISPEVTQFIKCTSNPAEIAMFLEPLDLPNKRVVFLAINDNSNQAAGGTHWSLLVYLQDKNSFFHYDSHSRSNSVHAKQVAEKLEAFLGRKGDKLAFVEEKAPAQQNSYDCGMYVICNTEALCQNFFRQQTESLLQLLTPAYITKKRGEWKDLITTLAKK
SENP7 inh = SENP7 protease inhibitors, primary screen, biochemical, luminescence, uHTS | Sentrin-specific protease 7 (Homo sapiens), Q9BQF6 | recombinant SENP7, Z-RLRGG-aminoluciferin luminescence, 40 min | inhibition, % at 5 µM | 1.5% of 330,000 active | AID 434973, 2010;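 active = inhibition above about 50% at the single test dose, limit read from the data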
PPC-1+TRAIL kill = compounds killing PPC-1 cancer cells with TRAIL present, primary screen, TRAIL potentiator project, ATPLite luminescence, uHTS; 0.41% of 220,000 active; cell killing (% activity), % at 4 µM or 5 µM; PPC-1 cells + TRAIL, ATPLite viability luminescence;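 active = cell killing above 50% in the first pass at 4 µM, then a duplicate retest at 5 µM averaging 50% or more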
SENP8 block-2 = SENP8 protease inhibitors, primary screen, biochemical, luminescence | Sentrin-specific protease 8 (Homo sapiens), Q96LD8 | purified SENP8, Z-RLRGG-aminoluciferin cleavage | inhibition, % at 10 µM | 1.2% of 330,000 active | AID 2540, 2010; in the data active = inhibition above about 50%
SENP6 block = SENP6 protease inhibitors, primary screen, biochemical, luminescence, uHTS | Sentrin-specific protease 6 (Homo sapiens), Q9GZR1 | Recombinant SENP6 catalytic domain, aminoluciferin luminescence | inhibition, % at 10 µM | 1.8% of 330,000 active | AID 2599, 2010;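 active = inhibition above about 50% at the single tested dose, limit read from the data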
SENP8 conf = SENP8 protease inhibitors, retest, confirmation, biochemical, luminescence, single concentration; shares compounds with SENP7 inh; Recombinant SENP8, Z-RLRGG-aminoluciferin luminescence, 60 min; inhibition, % at 12.5 µM; 40% of 6,200 active;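 active = mean inhibition across replicates above about 50%, limit read from the data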
SENP6 confirm = SENP6 protease inhibitors, confirmation, biochemical, luminescence, single concentration; shares compounds with SENP7 inh; recombinant SENP6, Z-RLRGG-aminoluciferin luminescence; inhibition, % at 12.5 µM; 58% of 6,200 active; AID 488915, 2010
SENP7 conf = SENP7 protease inhibitors, retest, confirmation, biochemical, luminescence, single concentration | 69% of 6,200 active | shares compounds with SENP7 inh | inhibition, % at 12.5 µM | recombinant SENP7, Z-RLRGG-aminoluciferin luminescence, 40 min
Casp3 select = caspase-3 protease inhibitors, confirmation, selectivity assay for SENP inhibitor project, biochemical, single concentration | shares compounds with SENP7 inh | purified caspase-3, Z-DEVD-aminoluciferin luminescence, 60 min | inhibition, % at 12.5 µM | 60% of 6,200 active | AID 488918, 2010;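 active = mean inhibition above about 50%, limit read from the data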
Target sequence (P42574 28-227 limits assumed): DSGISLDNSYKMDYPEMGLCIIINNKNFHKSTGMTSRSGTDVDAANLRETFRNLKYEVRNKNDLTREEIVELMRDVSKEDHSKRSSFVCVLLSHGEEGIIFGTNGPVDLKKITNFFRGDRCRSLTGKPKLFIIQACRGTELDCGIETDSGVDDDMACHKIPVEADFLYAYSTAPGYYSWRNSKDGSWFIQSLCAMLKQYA
SENP luc ctr = luminescence interference (SENP counter-screen) | inhibition, % at 12.5 µM | AID 488919 | 39% of 6,200 active | shares compounds with SENP7 inh | Pre-incubated SENP8/Z-RLRGG-aminoluciferin, luciferase luminescence interference;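 active = mean inhibition above about 50% when retested at one dose, limit read from the data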
Numbers stand for hits; n = inactive; x = no result given. Sampled rows, rich in hits. Any-hit rate of the full collection: about 3%.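 Rule for the calls, unless noted: active = mean inhibition above about 50% in the one-dose retest (limit read from the data); inactive = the rest.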

SMILES | C8 TRAIL sens | SENP8 block-1 | SENP7 inh | PPC-1+TRAIL kill | SENP8 block-2 | SENP6 block | SENP8 conf | SENP6 confirm | SENP7 conf | Casp3 select | SENP luc ctr
CCN1CCN(Cc2ccc(NC(=O)c3ccc(C)c(NC(=O)c4nccn4C)c3)cc2C(F)(F)F)CC1 | n | n | n | n | n | n | x | x | x | x | x
CCOC(=O)c1ccc(NC(=O)c2nc[nH]c2C(=O)N[C@@H](C)CO)cc1 | n | n | x | x | x | x | x | x | x | x | x
Cc1oc(-c2ccccc2)nc1C(=O)OCC(=O)NC(=O)NCC(C)C | n | n | 65 | n | n | n | n | n | n | n | n
CN(C1=C(NC(=O)c2ccccc2)C(=O)c2ccccc2C1=O)C1CCS(=O)(=O)C1 (stereo unspecified) | n | 64 | 53 | n | 60 | 95 | 70 | 87 | 57 | 75 | n
Cc1csc(NC(=O)c2ccc3c(c2)OCO3)n1 | n | n | 86 | x | 75 | 85 | n | 80 | 96 | 90 | 82
COc1cc(C(=O)N2CCN(S(=O)(=O)c3ccc(C)cc3C)CC2)ccc1OCC(=O)N1CCOCC1 | n | n | n | x | n | n | x | x | x | x | x
CC(C)N(C(C)C)S(=O)(=O)c1ccc(NC(=O)c2cnccn2)cc1 | n | n | n | x | n | n | x | x | x | x | x
COc1ccc(Cl)cc1CC=NNC(=O)c1cccc(C)c1O | n | n | x | x | x | x | x | x | x | x | x
CC(C)c1cc(C(=O)Nc2cccnc2)no1 | n | n | 63.4 | n | n | 62.3 | 61.0 | 56.2 | 85.7 | 88.2 | 64.6
CCOc1ccc(CNC(=O)C2CCCN(S(=O)(=O)N3CC(C)CC(C)C3)C2)cc1OC (stereo unspecified) | n | n | n | x | n | n | x | x | x | x | x
O=C1C=C(Nc2ccc(O)cc2)C(=O)c2ccccc21 | n | n | 96 | n | 96 | 97 | 64 | 98 | 103 | 97 | 53
CC(=O)c1cccc(NC(=S)N2CCN(S(=O)(=O)c3ccccc3)CC2)c1 | n | n | n | x | n | n | x | x | x | x | x
Cc1cc(C)c(S(=O)(=O)Cc2ccccc2)c(OC(C)C)n1 | n | n | n | x | n | n | x | x | x | x | x
CCCCCc1ccc(-c2ccc(/C=C/C(=O)O)cc2)nc1 | 82 | n | n | n | n | 76 | 76 | 68 | 88 | n | n
CCCCn1c(NC(=O)c2ccco2)c(S(=O)(=O)c2ccc(C)cc2)c2nc3ccccc3nc21 | n | n | x | n | x | x | x | x | x | x | x
CC(C)CNC(=O)c1ccc2c(c1)C(=O)N(Cc1ccco1)C2=O | n | n | n | x | n | n | x | x | x | x | x
Cc1cccc(NC(=O)COC(=O)c2ccc(C)c(S(=O)(=O)N3CCCCC3)c2)c1 | n | n | n | x | n | n | x | x | x | x | x
Cc1ccc(C(=O)COC(=O)c2ccc(-c3cnc4ccccc4n3)cc2)cc1C | n | n | n | n | n | n | x | x | x | x | x
CC(C)(C)OC(=O)NCCCC[C@H](NC(=O)c1nc[nH]c1C(=O)N1CCc2ccccc2C1)C(=O)OC(C)(C)C | n | n | n | n | n | n | x | x | x | x | x
CC(=O)c1cccc(NC(=O)c2cnn3ccccc23)c1 | n | n | n | n | n | 57 | n | n | 78 | 78 | 56
Fc1ccccc1-c1nc(-c2ccccc2)no1 | n | n | 99 | n | 95 | 98 | n | 97 | 102 | 90 | n
CC(C)(C)OC(=O)NCc1ccc(CNC(=O)c2nc[nH]c2C(=O)NCc2ccc(CNC(=O)OC(C)(C)C)cc2)cc1 | n | n | n | x | n | n | x | x | x | x | x
